PubChem BioAssay (NCATS)
Where “and” joins values, the source holds several entries; their conditions need not be identical. Equal values may be shown once. Records with an inconclusive call do not appear. Calls of active or inactive are those of the source. Unless noted, calls follow the shape of the dose curve; as a rule, active = well fitted curve in the direction sought with a large enough effect; inconclusive = small, poorly fitted or top-dose-only effect, or another doubt; inactive = no such curve, though single readings can be large; an effect the other way counts as inactive or inconclusive.

What was measured:
[1] = target: Cytochrome P450 2C9 (Homo sapiens) (UniProt P11712); assay: Cytochrome P450 family 2 subfamily C member 9 (CYP2C9) small molecule antagonists: luciferase biochemical (cell-free) qHTS assay (AID 1645842; active = well fitted curve in the direction sought with a large enough effect in the repeat runs; an effect the other way counts as inactive or inconclusive; also: nearly all actives have a fitted effect of over 55% in size)
Sequence of Cytochrome P450 2C9 (Homo sapiens) (P11712 whole entry, looked up): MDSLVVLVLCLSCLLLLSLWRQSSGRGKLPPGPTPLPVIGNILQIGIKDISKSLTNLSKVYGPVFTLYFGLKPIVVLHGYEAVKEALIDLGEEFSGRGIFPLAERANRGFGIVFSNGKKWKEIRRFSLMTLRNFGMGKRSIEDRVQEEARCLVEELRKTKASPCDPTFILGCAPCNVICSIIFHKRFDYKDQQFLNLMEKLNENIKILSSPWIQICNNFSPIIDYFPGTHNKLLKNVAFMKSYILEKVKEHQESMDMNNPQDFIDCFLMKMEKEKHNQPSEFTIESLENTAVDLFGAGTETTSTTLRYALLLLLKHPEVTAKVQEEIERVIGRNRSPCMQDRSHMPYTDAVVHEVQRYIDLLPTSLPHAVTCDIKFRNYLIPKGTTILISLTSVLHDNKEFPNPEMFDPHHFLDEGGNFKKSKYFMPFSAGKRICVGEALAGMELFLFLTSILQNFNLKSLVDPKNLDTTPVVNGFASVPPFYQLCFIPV
In short: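 P450-Glo CYP2C9 system: proluciferin substrate with enzyme in mix containing 0.4% BSA, 10 min at room temperature, then NADPH regeneration solution added and incubated 1 h at 37C. Detection reagent stopped reaction; luminescence read after 20 min as RLU.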

[2] = Primary qHTS for inhibitors of nuclear receptor binding SET domain protein 2 (NSD2) in an isogenic RCH-ACV NSD2 p.E1099K mutant (9B) (AID 1645876); also: nearly all actives have a fitted effect of over 70% in size
[3] = Primary qHTS for inhibitors of nuclear receptor binding SET domain protein 2 (NSD2) in an RCH-ACV wild type WT cells (2C) (AID 1645877); also: nearly all actives have a fitted effect of over 70% in size
Potency is read from the fitted curve at half-maximal effect.

Q: With C[C@@H](NC(=O)C(=O)c1c[nH]c2ccc([N+](=O)[O-])cc12)c1ccccc1 as the compound, how does the Potency [1] read?
A: Its Potency is “inactive”.

Q: What about the Potency [2] of the same compound?
A: Its Potency is “inactive”.

Q: What about the Potency [3] of the same compound?
A: Its Potency is “inactive”.

Q: Which results are given for Oc1cccc(-c2c3nc(c(-c4cccc(O)c4)c4ccc([nH]4)c(-c4cccc(O)c4)c4nc(c(-c5cccc(O)c5)c5ccc2[nH]5)CC4)C=C3)c1?
A: Potency [1]: 11 µM (active); Potency [2]: 8.41 µM (active); Potency [3]: 8.41 µM (active)

Q: Which Potency [1] does the source give for C#CCNCc1cc2cc(OCc3ccccc3)ccc2[nH]1 here?
A: The Potency was 3.79 µM (active).

Q: And the Potency [2]?
A: Its Potency is “inactive”.

Q: And the Potency [3]?
A: Its Potency is “inactive”.

Q: For COc1cc(N2CCC(O)CC2)ccc1Nc1nc(Nc2ccccc2S(=O)(=O)C(C)C)c2[nH]cnc2n1, which Potency [1] is on record?
A: Its Potency is 15.1 µM (active).

Q: And the Potency [2]?
A: The Potency was 5.78 µM (active).

Q: What about the Potency [3] of the same compound?
A: Its Potency is 4.09 µM (active).

Q: With Cc1ccc(C2(C(=O)N3CCC(n4nc(-c5ccccc5)oc4=O)CC3)CC2)cc1 as the compound, how does the Potency [1] read?
A: The Potency was 0.756 µM (active).

Q: What about the Potency [2] of the same compound?
A: The Potency was “inactive”.

Q: And the Potency [3]?
A: Its Potency is “inactive”.

Q: For Cn1ncnc1[C@@H]1c2n[nH]c(=O)c3cc(F)cc(c23)N[C@H]1c1ccc(F)cc1, which Potency [1] is on record?
A: Its Potency is “inactive”.

Q: And the Potency [2]?
A: Its Potency is 20.5 µM (active).

Q: And the Potency [3]?
A: Its Potency is 9.16 µM (active).

Q: Which results are given for CC(C)(C)Oc1ccc(OCC2Cc3ccccc3CN2C(=O)c2cccc3ccccc23)cc1 (stereo unspecified)?
A: Potency [1]: 1.69 µM (active); Potency [2]: inactive; Potency [3]: inactive

Q: Which Potency [1] does the source give for COc1cc(NC(=O)c2cccc(-n3cc(NC(=O)Nc4cccc(C)c4)cn3)c2)cc(OC)c1OC here?
A: Its Potency is 2.68 µM (active).

Q: What about the Potency [2] of the same compound?
A: Its Potency is 8.17 µM (active).

Q: And the Potency [3]?
A: Its Potency is 9.16 µM (active).

Q: For CN1CCC(NC(=O)c2cc(-c3c(O)cc(O)cc3Oc3ccc([N+](=O)[O-])cc3)on2)CC1, which Potency [1] is on record?
A: The Potency was 12 µM (active).

Q: What about the Potency [2] of the same compound?
A: The Potency was 0.23 µM (active).

Q: What about the Potency [3] of the same compound?
A: The Potency was 0.23 µM (active).

Q: Which results are given for CNc1ccc([N+](=O)[O-])c(Nc2ccc3[nH]ncc3c2)n1?
A: Potency [1]: 0.756 µM (active); Potency [2]: 7.28 µM (active); Potency [3]: 7.28 µM (active)

Q: With N#CC(CCCN1CCC(O)(c2ccc(Cl)cc2)CC1)(c1ccccc1)c1ccccc1 as the compound, how does the Potency [1] read?
A: The Potency was 23.9 µM (active).

Q: And the Potency [2]?
A: The Potency was 5.15 µM (active).

Q: What about the Potency [3] of the same compound?
A: The Potency was 6.49 µM (active).

Q: With COCc1c(Cl)ccc2c1CC[C@H]2c1ncc[nH]1 as the compound, how does the Potency [1] read?
A: The Potency was 21.3 µM (active).

Q: And the Potency [2]?
A: Its Potency is “inactive”.

Q: And the Potency [3]?
A: Its Potency is “inactive”.

Q: For Cc1[nH]c(/C=C2\C(=O)Nc3ccc(F)cc32)c(C)c1C(=O)NCCN1CCCC1, which Potency [1] is on record?
A: Its Potency is “inactive”.

Q: And the Potency [2]?
A: Its Potency is 16.3 µM (active) and 7.23 µM (active).

Q: What about the Potency [3] of the same compound?
A: Its Potency is 11.5 µM (active) and 7.23 µM (active).

Q: For CCC1C(=O)N(C)c2cnc(Nc3ccc(C(=O)NC4CCN(C)CC4)cc3OC)nc2N1C1CCCC1 (stereo unspecified), which Potency [1] is on record?
A: Its Potency is 2.13 µM (active).

Q: What about the Potency [2] of the same compound?
A: Its Potency is 0.0073 µM (active).

Q: And the Potency [3]?
A: Its Potency is 0.0082 µM (active).

Q: For CCOC(=O)C1(CCOc2ccccc2)CCN(Cc2ccc(O)c(Cl)c2)CC1, which Potency [1] is on record?
A: Its Potency is 6.01 µM (active).

Q: And the Potency [2]?
A: The Potency was 23 µM (active).

Q: What about the Potency [3] of the same compound?
A: Its Potency is 23 µM (active).

Q: Which Potency [1] does the source give for C#CC(=O)N(c1ccc(OC)cc1OC)C(C(=O)NCC(=O)OCC)c1cccs1 (stereo unspecified) here?
A: The Potency was 12 µM (active).

Q: And the Potency [2]?
A: The Potency was 0.183 µM (active).

Q: And the Potency [3]?
A: The Potency was 0.0649 µM (active).

Q: With CCOC(=O)c1cnn(-c2ccccc2)c1NC(=O)c1cc2nc(-c3ccco3)cc(C(F)(F)Cl)n2n1 as the compound, how does the Potency [1] read?
A: The Potency was 3.38 µM (active).

Q: What about the Potency [2] of the same compound?
A: Its Potency is “inactive”.

Q: What about the Potency [3] of the same compound?
A: The Potency was “inactive”.

Q: Which results are given for CC1(C(=O)Nc2ccc(F)nc2)CCCN1c1nc(Nc2cc(C3CC3)[nH]n2)c2cccn2n1 (stereo unspecified)?
A: Potency [1]: 10.7 µM (active); Potency [2]: 1.29 µM (active); Potency [3]: 0.649 µM (active)

Q: For COc1ccc(CNc2nc(N(CCO)CCO)nc3c2ncn3C(C)C)cc1, which Potency [1] is on record?
A: Its Potency is 3.79 µM (active).

Q: And the Potency [2]?
A: The Potency was 7.42 µM (active).

Q: And the Potency [3]?
A: Its Potency is 5.25 µM (active).

Q: Which Potency [1] does the source give for CCCc1cc(C)[nH]c(=O)c1CNC(=O)c1cc(-c2ccnc(N3CCN(C)CC3)c2)cc2c1cnn2C(C)C here?
A: The Potency was 13.5 µM (active).

Q: What about the Potency [2] of the same compound?
A: Its Potency is 12.9 µM (active) and 16.6 µM (active).

Q: And the Potency [3]?
A: The Potency was 9.16 µM (active) and 16.6 µM (active).

Q: With Cc1cc(OCCCS(C)(=O)=O)cc(C)c1-c1cccc(COc2ccc3c(c2)OCC3CC(=O)O)c1 (stereo unspecified) as the compound, how does the Potency [1] read?
A: The Potency was “inactive”.

Q: And the Potency [2]?
A: Its Potency is “inactive”.

Q: What about the Potency [3] of the same compound?
A: The Potency was “inactive”.

Q: Which results are given for C[C@H](Oc1cc(-n2cnc3ccc(CN4CCN(C)CC4)cc32)sc1C(N)=O)c1ccccc1C(F)(F)F?
A: Potency [1]: 6.74 µM (active); Potency [2]: 1.15 µM (active); Potency [3]: 1.29 µM (active)

Q: What does the source list for Cc1ccccc1C(C(=O)NC1CCCCC1)N(C(=O)Cn1cnc2ccccc21)c1cccc(F)c1 (stereo unspecified)?
A: Potency [1]: 16.9 µM (active); Potency [2]: 12.9 µM (active); Potency [3]: 23 µM (active)

Q: With N#Cc1ccc2ncnc(NCCc3ccccc3)c2c1 as the compound, how does the Potency [1] read?
A: The Potency was 26.8 µM (active).

Q: And the Potency [2]?
A: The Potency was 6.49 µM (active).

Q: What about the Potency [3] of the same compound?
A: The Potency was 4.09 µM (active).

Q: With Oc1cccc(C2NC(=S)Nc3cccc(F)c32)c1 (stereo unspecified) as the compound, how does the Potency [1] read?
A: Its Potency is 15.1 µM (active).

Q: And the Potency [2]?
A: The Potency was 3.65 µM (active).

Q: And the Potency [3]?
A: Its Potency is 4.09 µM (active).

Q: For Cn1nc(-c2ccc(C(F)(F)F)cc2)nc2c(=O)n(C)c(=O)nc1-2, which Potency [1] is on record?
A: Its Potency is “inactive”.

Q: What about the Potency [2] of the same compound?
A: The Potency was 2.58 µM (active).

Q: What about the Potency [3] of the same compound?
A: The Potency was 2.3 µM (active).

Q: For Cc1cn2cc(C(=O)N(C)CCO)cc(NC3CCOc4cccc(C)c43)c2n1 (stereo unspecified), which Potency [1] is on record?
A: The Potency was 19 µM (active).

Q: And the Potency [2]?
A: The Potency was “inactive”.

Q: And the Potency [3]?
A: Its Potency is “inactive”.

Q: What does the source list for CC(C)n1nc(C#Cc2ccccc2)c2c(N)ncnc21?
A: Potency [1]: 0.601 µM (active); Potency [2]: 1.83 µM (active); Potency [3]: 3.25 µM (active)

Q: With CCCc1cc(C)[nH]c(=O)c1CNC(=O)c1cc(-c2ccc(N3CCN(C(C)C)CC3)nc2)cc2c1cnn2C(C)C as the compound, how does the Potency [1] read?
A: The Potency was 10.7 µM (active).

Q: What about the Potency [2] of the same compound?
A: The Potency was 11.5 µM (active) and 7.42 µM (active).

Q: And the Potency [3]?
A: Its Potency is 11.5 µM (active) and 5.25 µM (active).

Q: With Cc1cc(N2CCN(C(=O)Oc3ccc(-c4ccccc4)cn3)CC2)c2ccccc2n1 as the compound, how does the Potency [1] read?
A: Its Potency is 26.8 µM (active).

Q: And the Potency [2]?
A: The Potency was 12.9 µM (active).

Q: What about the Potency [3] of the same compound?
A: Its Potency is 12.9 µM (active).

Q: For CNC(=O)[C@@H](c1ccccc1)N1CCc2cc(OC)c(OC)cc2[C@@H]1CCc1ccc(C(F)(F)F)cc1, which Potency [1] is on record?
A: The Potency was 6.74 µM (active).

Q: What about the Potency [2] of the same compound?
A: Its Potency is 23 µM (active).

Q: What about the Potency [3] of the same compound?
A: Its Potency is 16.3 µM (active).

Q: What does the source list for Cn1ncc(Cl)c1-c1cc(C(=O)N[C@H](CN)Cc2ccc(F)c(F)c2)sc1Cl?
A: Potency [1]: 13.5 µM (active); Potency [2]: 1.63 µM (active) and 1.05 µM (active); Potency [3]: 2.05 µM (active) and 1.05 µM (active)
